Potency and outcome data for 20 molecules are collected here from PubChem BioAssay (NCATS).

Inconclusive results are not listed. Active and inactive are the calls of the source. Unless noted, calls come from the whole dose curve; as a rule, active = well fitted curve in the direction sought with a large enough effect; inconclusive = small, poorly fitted or top-dose-only effect, or another doubt; inactive = no such curve, though single readings can be large; an effect the other way counts as inactive or inconclusive.

A short description of assay [1]: High Content Imaging Cell-Based qHTS for Inhibitors of the mTORC1 Signaling Pathway in MEF (Tsc2-/-, p53-/-) Cells (AID 2666).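 Note: percent of cells scored positive for phospho-rpS6 Ser235/236 immunostaining by imaging.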 Put shortly: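 Inhibition of rpS6 phosphorylation is measured by immunofluorescence imaging in empty-vector Tsc2-/-, p53-/- mouse embryonic fibroblasts after 24 hrs compound exposure at 37 degree Celsius. Results are reported as % positive cells per well.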
For orientation: In qHTS, concentration-response curves come from the screen itself.

Assay [2] in a line: Validation screen for small molecules that induce DNA re-replication in MCF 10A normal breast cells (AID 463097). Note: nearly all actives have a fitted effect of over 60% in size. Note: potency is the fitted concentration of half-maximal effect. Put shortly: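 MCF 10A cells exposed to compound 48 hr at 37 C, 5% CO2, then Hoechst-stained 40 min. Laser-scanning imaging of nuclear DNA content (405 nm ex, 500-530 nm em); re-replication scored as rise in nuclei with elevated fluorescence intensity.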
Assay [3] addresses Ubiquitin carboxyl-terminal hydrolase 2 (Homo sapiens) (UniProt O75604). As to the kind of experiment: qHTS Validation Assay for Inhibitors of Ubiquitin-specific Protease USP2a Using CHOP2 as the Reporter (AID 463106). A digest of the protocol:
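Inhibition is expressed relative to NEM as the full-inhibition control, with concentration-response curves classed by fit quality, magnitude and activity. Enzyme (USP2 core, 10nM) meets 25nM Ub-CHOP2 after compound preincubation; readings are taken at 60min.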

Assay [4] addresses DNA polymerase III PolC-type (Bacillus subtilis (strain 168)) (UniProt P13267). Nature of the assay: qHTS Validation Assay for the Inhibitors of DNA Replication in Gram-Positive Bacteria (AID 485295). Note: potency is the fitted concentration of half-maximal effect. A digest of the protocol: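 Reconstituted B. subtilis Pol III holoenzyme (PolC, beta clamp, SSB, primase) preincubated with compound, then M13Gori single-stranded circular template with dNTPs/NTPs added; room temperature reaction. Stopped with EDTA/PicoGreen; dsDNA fluorescence read, EDTA as full-inhibition control.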

Assay [5] deals with Tumor susceptibility gene 101 protein (Homo sapiens) (UniProt Q99816). Nature of the assay: qHTS Validation Assay for Iinhibitors of HIV-1 Budding by Blocking the Interaction of PTAP/TSG101 (AID 485342; calls by dose curve). A digest of the protocol:
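Tsg101 binding domain (10 uM) with FITC-labeled PTAP peptide (50 nM) in HEPES pH 7.5 buffer, 20 min at r.t. with compounds. Binding measured by fluorescence polarization.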

In assay [6] the target is Beta-2 adrenergic receptor (Homo sapiens) (UniProt P07550). As to the kind of experiment: qHTS validation assay of beta-arrestin-biased ligands of beta2-adrenergic receptor (AID 485366). A digest of the protocol: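 Screening used a titration range of up to 46 microM in a beta-arrestin recruitment Tango luciferase assay. Cells in 1% FBS medium were treated 18 hr at 37 degrees C, and luminescence was normalized to %Activity.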
Beta-2 adrenergic receptor (Homo sapiens), sequence (P07550 whole entry, looked up): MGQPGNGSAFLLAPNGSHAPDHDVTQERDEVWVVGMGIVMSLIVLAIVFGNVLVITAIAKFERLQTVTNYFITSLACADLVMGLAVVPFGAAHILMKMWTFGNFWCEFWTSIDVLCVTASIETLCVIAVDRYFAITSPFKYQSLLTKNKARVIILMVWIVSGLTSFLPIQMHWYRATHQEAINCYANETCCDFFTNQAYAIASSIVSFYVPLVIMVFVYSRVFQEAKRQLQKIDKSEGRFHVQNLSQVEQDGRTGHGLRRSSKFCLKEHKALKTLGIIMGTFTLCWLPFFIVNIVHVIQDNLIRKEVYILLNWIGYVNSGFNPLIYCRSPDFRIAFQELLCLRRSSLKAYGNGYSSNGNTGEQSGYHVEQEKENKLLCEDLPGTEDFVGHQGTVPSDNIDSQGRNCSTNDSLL

Assay [7] can be described thus: High Content Imaging Cell-Based qHTS for Inhibitors of the mTORC1 Signaling Pathway in MEF Cells (AID 2667).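 Note: Tsc2-/- p53-/- MEFs stably re-expressing wild-type Tsc2 exposed 24 h; series mostly up to about 38 µM.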 A digest of the protocol: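 Fixed-cell imaging of phospho-S6 (Ser235/236, Alexa-488) after 24 hrs of compound treatment at 37 degree Celsius. Signal was normalized to Hoechst, and thresholds from the highest and lowest wells split cells into % active versus % non-active.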

Assay [8] is described as follows: Cytometry Cell-Based qHTS for Inhibitors of the mTORC1 Signaling Pathway in MEF cells (AID 2668). Note: potency is the fitted concentration of half-maximal effect. A digest of the protocol: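 MEFs (Tsc2-/-, p53-/- stably expressing WT Tsc2) treated 24 h at 37 degree Celsius, fixed, stained with Alexa-488 anti-phospho-rpS6 Ser235/236 and propidium iodide; Acumen laser scanning. Reported as % positive cells, phospho-S6 normalized to PI.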

Assay [9] has as its target ATP-dependent 6-phosphofructokinase (Trypanosoma brucei brucei) (UniProt O15648). Nature of the assay: qHTS Validation Assay to Find Inhibitors of T. brucei phosphofructokinase (AID 485368). The following applies: outcome: dose series up to 57.5 µM. Put shortly:
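PFK-generated ADP was measured after 45 min at room temperature using ADP-Glo. The reaction contained 0.5 mM F6P and 0.1 mM ATP.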

Assay [10] is described as follows: qHTS Validation Assay to Find Inhibitors of Chronic Active B-Cell Receptor Signaling (AID 485345; active = well fitted curve in the direction sought with a large enough effect in the main read-out, with a control signal flat, not every such curve was filed as active). Put shortly: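 TMD8 ABC-DLBCL cells with dox-inducible green luciferase–IκBα fusion and red native luciferase; compounds 46 uM–3 nM, 4 h at 37C with doxycycline in 0.5% FBS IMDM. Green/red ratio normalized to basal and 10 uM MG-132.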

Tumor susceptibility gene 101 protein (Homo sapiens), sequence (Q99816 whole entry, looked up, the tested form may be a part): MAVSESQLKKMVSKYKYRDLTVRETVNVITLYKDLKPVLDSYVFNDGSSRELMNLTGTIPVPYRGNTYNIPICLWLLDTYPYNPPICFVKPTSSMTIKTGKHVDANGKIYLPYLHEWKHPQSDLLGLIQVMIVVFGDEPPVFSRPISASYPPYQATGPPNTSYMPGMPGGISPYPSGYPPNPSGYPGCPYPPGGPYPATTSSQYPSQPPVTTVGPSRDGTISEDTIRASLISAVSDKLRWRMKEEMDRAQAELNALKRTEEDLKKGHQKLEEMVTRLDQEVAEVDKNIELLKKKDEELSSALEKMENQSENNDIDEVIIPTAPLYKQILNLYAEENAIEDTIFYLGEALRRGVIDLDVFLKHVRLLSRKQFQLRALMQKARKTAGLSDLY
DNA polymerase III PolC-type (Bacillus subtilis (strain 168)), sequence (P13267 whole entry, looked up): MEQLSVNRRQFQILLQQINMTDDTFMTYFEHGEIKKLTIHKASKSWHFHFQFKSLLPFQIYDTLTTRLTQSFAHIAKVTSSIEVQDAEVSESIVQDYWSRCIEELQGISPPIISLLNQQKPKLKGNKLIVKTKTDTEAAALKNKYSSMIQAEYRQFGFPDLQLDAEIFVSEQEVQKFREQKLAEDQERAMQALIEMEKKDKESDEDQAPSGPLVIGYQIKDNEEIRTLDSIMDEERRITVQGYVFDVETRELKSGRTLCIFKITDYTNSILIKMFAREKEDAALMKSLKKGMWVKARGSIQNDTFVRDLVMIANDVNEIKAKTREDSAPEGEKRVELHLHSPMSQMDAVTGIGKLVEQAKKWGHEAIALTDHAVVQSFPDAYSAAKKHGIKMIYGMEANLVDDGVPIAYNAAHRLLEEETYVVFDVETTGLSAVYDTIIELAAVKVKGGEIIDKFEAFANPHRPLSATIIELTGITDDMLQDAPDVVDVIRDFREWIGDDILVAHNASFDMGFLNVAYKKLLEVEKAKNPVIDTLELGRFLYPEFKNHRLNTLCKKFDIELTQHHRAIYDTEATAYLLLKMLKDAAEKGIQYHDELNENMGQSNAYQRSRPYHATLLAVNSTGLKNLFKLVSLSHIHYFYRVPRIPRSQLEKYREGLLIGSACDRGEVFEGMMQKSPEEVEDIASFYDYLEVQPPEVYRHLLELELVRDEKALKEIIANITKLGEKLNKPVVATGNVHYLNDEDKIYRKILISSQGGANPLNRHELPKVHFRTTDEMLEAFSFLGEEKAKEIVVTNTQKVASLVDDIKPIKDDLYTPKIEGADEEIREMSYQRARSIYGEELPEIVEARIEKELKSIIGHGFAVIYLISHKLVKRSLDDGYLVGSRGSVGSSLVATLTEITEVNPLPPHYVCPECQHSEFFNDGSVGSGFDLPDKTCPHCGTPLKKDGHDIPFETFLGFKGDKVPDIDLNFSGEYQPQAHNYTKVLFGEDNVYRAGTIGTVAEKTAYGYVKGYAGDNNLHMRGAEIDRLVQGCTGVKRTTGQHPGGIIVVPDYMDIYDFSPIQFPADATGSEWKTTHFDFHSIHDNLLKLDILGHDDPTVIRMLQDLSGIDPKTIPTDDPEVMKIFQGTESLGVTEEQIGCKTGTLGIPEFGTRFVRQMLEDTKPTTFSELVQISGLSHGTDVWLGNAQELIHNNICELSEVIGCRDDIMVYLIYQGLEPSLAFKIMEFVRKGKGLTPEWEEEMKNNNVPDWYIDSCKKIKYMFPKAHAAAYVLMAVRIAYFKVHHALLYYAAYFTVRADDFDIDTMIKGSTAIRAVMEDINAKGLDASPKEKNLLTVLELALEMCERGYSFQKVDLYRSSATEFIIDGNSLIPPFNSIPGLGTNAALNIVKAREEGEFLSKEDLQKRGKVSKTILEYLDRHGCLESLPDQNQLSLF
Ubiquitin carboxyl-terminal hydrolase 2 (Homo sapiens), sequence (O75604 whole entry, looked up): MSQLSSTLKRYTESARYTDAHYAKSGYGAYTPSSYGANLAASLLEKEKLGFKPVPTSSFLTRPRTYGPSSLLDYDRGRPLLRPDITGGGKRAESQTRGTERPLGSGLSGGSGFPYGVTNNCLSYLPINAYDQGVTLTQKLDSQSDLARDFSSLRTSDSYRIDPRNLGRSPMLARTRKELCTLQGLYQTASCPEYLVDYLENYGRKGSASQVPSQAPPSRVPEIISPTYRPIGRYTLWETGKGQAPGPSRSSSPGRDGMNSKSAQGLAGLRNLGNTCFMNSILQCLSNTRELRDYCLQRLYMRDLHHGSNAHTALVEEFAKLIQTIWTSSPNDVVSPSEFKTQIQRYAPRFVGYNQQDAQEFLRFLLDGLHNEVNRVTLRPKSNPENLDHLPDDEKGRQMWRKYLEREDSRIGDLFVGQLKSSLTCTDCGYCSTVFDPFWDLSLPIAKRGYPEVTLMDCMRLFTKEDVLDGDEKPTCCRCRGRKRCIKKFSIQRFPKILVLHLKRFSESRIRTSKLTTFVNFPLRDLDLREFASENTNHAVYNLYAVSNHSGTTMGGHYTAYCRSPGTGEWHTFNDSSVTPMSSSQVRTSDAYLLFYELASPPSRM
ATP-dependent 6-phosphofructokinase (Trypanosoma brucei brucei), sequence (O15648 whole entry, looked up): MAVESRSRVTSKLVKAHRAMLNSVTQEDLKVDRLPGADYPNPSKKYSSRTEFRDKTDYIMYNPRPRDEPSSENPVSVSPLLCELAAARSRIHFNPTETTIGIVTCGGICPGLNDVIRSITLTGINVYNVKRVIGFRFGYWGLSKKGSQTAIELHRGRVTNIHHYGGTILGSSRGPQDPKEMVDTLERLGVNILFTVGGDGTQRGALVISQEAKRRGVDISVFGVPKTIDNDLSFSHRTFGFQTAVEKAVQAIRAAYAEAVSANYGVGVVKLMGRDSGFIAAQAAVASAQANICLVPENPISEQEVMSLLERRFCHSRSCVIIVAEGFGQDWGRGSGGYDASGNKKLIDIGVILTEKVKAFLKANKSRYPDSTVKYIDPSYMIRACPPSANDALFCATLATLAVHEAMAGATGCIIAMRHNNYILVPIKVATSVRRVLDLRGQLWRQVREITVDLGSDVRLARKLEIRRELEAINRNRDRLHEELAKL

Take `Nc1ncn([C@@H]2O[C@H](CO)[C@@H](O)[C@H]2O)c(=O)n1`: the Potency entry in [1] and in [4] was “inactive” in each case. For the same molecule, the Potency in [2] is 3.16 µM (active). The call in assay [3], in assay [5] and in assay [6] was inactive.
`C[C@]12CC[C@@H]3c4ccc(O)cc4C[C@@H](CCCCCCCCCS(=O)CCCC(F)(F)C(F)(F)F)[C@H]3[C@@H]1CC[C@@H]2O` (stereo not given in full): the Potency result in [1], in assay [7], in assay [8] and in assay [4] was “inactive” in each case. Also, the molecule was classed as inactive in assay [3], in [5], in assay [6] and in assay [9].
In the case of `CCCCNc1c(C(=O)OCC)c(C)nc2c1cnn2CC`, the Potency entry in assay [1], in assay [7], in assay [8] and in [4] was “inactive” in each case. In addition, the call in assay [3], in assay [5] and in assay [6] was inactive.
On to `CC(=O)OC(C)C[N+](C)(C)C` (stereo not given), for which the Potency entry in [7], in assay [8], in assay [2], in [4] and in assay [10] was “inactive” each time. In addition, the call in assay [3], in [5] and in assay [6] was inactive.
With `CNCCCN1c2ccccc2CCc2ccccc21`, the Potency entry in [1], in [2], in [4] and in [10] was “inactive” in each case. Further, the molecule was classed as inactive in assay [3], in assay [5] and in [9].
`Nc1nc(N)c2nc(-c3ccccc3)c(N)nc2n1`: the Potency entry in assay [1], in assay [7] and in assay [4] was “inactive” each time. In addition, the call in assay [3], in assay [5] and in assay [6] was inactive.
For `CCN(CC)CCOCCOC(=O)C1(c2ccccc2)CCCC1`, the Potency result in assay [7], in assay [8], in assay [2], in assay [4] and in [10] was “inactive” in each case. Besides, the molecule was called inactive in [3], in assay [5] and in assay [6].
For the molecule `Cc1scc2c1N(C(=O)CN1CCN(C)CC1)c1ccccc1NC2=O`, the Potency result in assay [7], in assay [8], in assay [2], in assay [4] and in [10] was “inactive” in each case. For the same molecule, the call in [3], in assay [5] and in assay [6] was inactive.
As for `Cc1cc(C)c(/C=C2\C(=O)Nc3ccccc32)[nH]1`, the Potency result in [1], in assay [7] and in assay [4] was “inactive” in each case. In addition, the molecule was called inactive in assay [6] and in assay [9].
As for `CN(C)CCCN1c2ccccc2Sc2ccccc21`, the Potency entry in [1], in assay [2] and in assay [4] was “inactive” each time. Besides, the call in [3] and in assay [6] was inactive.
On to `NC/C=C/C(=O)O`, for which the Potency result in assay [7], in assay [8], in assay [2], in assay [4] and in assay [10] was “inactive” throughout. Moreover, the result in assay [3], in assay [5] and in [6] was inactive.
Take `COc1cc(C(=O)OCCCN2CCCN(CCCOC(=O)c3cc(OC)c(OC)c(OC)c3)CC2)cc(OC)c1OC`: the Potency entry in [1] and in [4] was “inactive” each time. The result in assay [3], in assay [5] and in assay [6] was inactive.
With `CCN(CC)CCCN(c1ccccc1)C1Cc2ccccc2C1`, the Potency entry in assay [1], in assay [4] and in assay [10] was “inactive” in each case. The call in [3] and in [6] was inactive.
In the case of `C[n+]1cc2c3c(ccc2c2ccc4cc5c(cc4c21)OCO5)OCO3`, the Potency result in [1], in assay [7] and in assay [8] was “inactive” in each case. The result in assay [3] and in assay [6] was inactive. Further, in assay [4], the Potency was 8.44 µM (active).
`CCCCNc1ccc(C(=O)OCCN(C)C)cc1`: the Potency entry in assay [1], in assay [7], in assay [8], in [4] and in assay [10] was “inactive” in each case. The molecule was called inactive in assay [3], in assay [6] and in assay [9].
As to `CN1C[C@H](C(=O)N[C@]2(C)O[C@@]3(O)[C@@H]4CCCN4C(=O)[C@H](Cc4ccccc4)N3C2=O)C[C@@H]2c3cccc4[nH]cc(c34)C[C@H]21`, the Potency entry in [1], in [7], in assay [8], in assay [4] and in [10] was “inactive” throughout. In addition, the molecule was called inactive in assay [3], in assay [5], in assay [6] and in [9].
On to `O=C(CCCN1CCC(O)(c2cccc(C(F)(F)F)c2)CC1)c1ccc(F)cc1`, for which the Potency entry in assay [1], in assay [2], in assay [4] and in assay [10] was “inactive” in each case. In addition, the Potency in assay [8] was 13.1 µM (active). For the same molecule, the outcome in assay [3], in assay [5] and in assay [6] was inactive.
On to `CCNC(=O)N1CCN(CCCC(c2ccc(F)cc2)c2ccc(F)cc2)CC1`, for which the Potency result in assay [1], in [7], in assay [2], in assay [4] and in assay [10] was “inactive” in each case. Further, the call in [3], in assay [5], in [6] and in assay [9] was inactive.
On to `C[C@@H](O)[C@H]1C(=O)N2C(C(=O)O)=C(SCCN=CN)C[C@H]12`, for which the Potency result in assay [1], in [7], in assay [8], in [4] and in assay [10] was “inactive” each time. Besides, the call in assay [3], in assay [6] and in assay [9] was inactive.
As for `CN(C)CCCN1c2ccccc2Sc2ccc(C(F)(F)F)cc21`, the Potency result in [1], in assay [4] and in [10] was “inactive” in each case. Moreover, the call in [3], in assay [5] and in assay [6] was inactive.
